# Assay results as given in PMC7862700, “An all-to-all approach to the identification of sequence-specific readers for epigenetic DNA modifications on cytosine”.
# Legend:
# Assay in all cases: DAPPL (digital affinity profiling via proximity ligation, sequencing); 10 mM Tris-HCl pH 7.5, 50 mM NaCl, 1 mM DTT, 4% glycerol, room temperature, 30 min; GST-TFs on glutathione beads, 16-mer random dsDNA library, 0.1% formaldehyde crosslink after washing; high values mean tight binding
# FLI1 = biological target: T1, FLI1 (Homo sapiens, UniProt Q01543 1-452); conditions: protein: recombinant; tags: N-terminal GST; dsDNA, one strand shown
# T1 sequence: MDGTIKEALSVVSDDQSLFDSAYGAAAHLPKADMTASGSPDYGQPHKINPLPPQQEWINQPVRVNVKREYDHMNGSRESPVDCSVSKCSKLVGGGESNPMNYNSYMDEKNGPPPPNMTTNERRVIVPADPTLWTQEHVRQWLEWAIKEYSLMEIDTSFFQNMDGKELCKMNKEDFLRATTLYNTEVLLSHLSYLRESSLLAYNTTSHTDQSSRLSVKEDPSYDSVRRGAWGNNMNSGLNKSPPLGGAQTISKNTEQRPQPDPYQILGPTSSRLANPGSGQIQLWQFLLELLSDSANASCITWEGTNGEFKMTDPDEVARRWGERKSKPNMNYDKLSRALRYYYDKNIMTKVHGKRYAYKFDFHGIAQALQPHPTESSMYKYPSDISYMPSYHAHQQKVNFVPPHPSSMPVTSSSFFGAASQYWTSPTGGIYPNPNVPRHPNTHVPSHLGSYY
# Method in brief: (§1)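 GST fusions of human transcription factors were expressed in yeast and captured with glutathione beads. Once given DNA barcodes and pooled alongside a tag-only sample, they were incubated for 30 min at room temperature with 200 nmole of a random double-stranded 16-mer DNA library in Tris/NaCl/DTT/glycerol buffer, then washed, crosslinked (0.1% formaldehyde), proximity-ligated, PCR-amplified and sequenced on an Illumina NextSeq500. The binding signal of each hexamer is its read frequency for a factor divided by its frequency for the tag-only sample.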
# ELK1 = biological target: T2, ELK1 (Homo sapiens, UniProt P19419 1-428); conditions: protein: recombinant; tags: N-terminal GST; dsDNA, one strand shown
# T2 sequence: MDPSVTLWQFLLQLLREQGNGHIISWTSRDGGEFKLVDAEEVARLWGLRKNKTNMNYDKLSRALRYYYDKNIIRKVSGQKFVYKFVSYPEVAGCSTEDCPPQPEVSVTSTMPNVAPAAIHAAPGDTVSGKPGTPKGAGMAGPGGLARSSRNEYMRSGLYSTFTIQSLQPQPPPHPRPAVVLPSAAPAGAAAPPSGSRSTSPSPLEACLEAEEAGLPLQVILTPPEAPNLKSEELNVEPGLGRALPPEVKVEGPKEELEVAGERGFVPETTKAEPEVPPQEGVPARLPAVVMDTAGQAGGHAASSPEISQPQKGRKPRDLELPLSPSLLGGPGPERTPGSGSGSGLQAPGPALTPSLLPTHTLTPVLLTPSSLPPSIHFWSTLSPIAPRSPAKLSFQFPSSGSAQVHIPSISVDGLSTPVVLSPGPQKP
# Method in brief: as §1
# GABPA = biological target: T3, GABPA (Homo sapiens, UniProt Q06546 1-454); conditions: protein: recombinant; tags: N-terminal GST; dsDNA, one strand shown
# T3 sequence: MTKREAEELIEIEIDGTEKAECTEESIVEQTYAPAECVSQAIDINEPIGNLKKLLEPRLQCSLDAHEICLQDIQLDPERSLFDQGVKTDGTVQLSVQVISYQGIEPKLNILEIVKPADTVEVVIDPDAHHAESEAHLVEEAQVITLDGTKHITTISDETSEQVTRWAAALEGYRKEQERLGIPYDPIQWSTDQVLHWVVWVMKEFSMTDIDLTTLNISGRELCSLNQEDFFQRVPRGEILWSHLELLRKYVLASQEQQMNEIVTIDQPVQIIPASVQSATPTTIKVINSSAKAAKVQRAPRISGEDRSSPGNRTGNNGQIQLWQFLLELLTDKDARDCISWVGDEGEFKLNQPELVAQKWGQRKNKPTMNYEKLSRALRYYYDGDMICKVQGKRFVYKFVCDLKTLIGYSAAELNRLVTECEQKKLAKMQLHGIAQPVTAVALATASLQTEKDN
# Method in brief: as §1
# ERG = biological target: T4, ERG (Homo sapiens, UniProt P11308 1-479); conditions: protein: recombinant; tags: N-terminal GST; dsDNA, one strand shown
# T4 sequence: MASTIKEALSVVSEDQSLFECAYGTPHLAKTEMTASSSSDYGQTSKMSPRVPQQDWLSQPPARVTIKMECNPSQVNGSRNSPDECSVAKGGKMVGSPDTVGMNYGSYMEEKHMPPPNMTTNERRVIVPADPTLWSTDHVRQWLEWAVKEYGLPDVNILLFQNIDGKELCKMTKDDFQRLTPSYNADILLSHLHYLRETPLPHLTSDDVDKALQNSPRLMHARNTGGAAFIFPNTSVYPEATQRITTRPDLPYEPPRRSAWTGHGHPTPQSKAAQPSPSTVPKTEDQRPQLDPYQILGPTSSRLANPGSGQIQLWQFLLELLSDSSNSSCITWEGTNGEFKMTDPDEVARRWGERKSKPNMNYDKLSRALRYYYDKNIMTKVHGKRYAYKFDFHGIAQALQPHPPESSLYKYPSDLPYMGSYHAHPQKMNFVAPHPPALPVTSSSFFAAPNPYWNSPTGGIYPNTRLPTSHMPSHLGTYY
# Method in brief: as §1
# ELF1 = ELF1 (Homo sapiens, UniProt P32519 1-619); conditions: protein: recombinant; tags: N-terminal GST; dsDNA, one strand shown
# Sequence of ELF1 (P32519 whole entry): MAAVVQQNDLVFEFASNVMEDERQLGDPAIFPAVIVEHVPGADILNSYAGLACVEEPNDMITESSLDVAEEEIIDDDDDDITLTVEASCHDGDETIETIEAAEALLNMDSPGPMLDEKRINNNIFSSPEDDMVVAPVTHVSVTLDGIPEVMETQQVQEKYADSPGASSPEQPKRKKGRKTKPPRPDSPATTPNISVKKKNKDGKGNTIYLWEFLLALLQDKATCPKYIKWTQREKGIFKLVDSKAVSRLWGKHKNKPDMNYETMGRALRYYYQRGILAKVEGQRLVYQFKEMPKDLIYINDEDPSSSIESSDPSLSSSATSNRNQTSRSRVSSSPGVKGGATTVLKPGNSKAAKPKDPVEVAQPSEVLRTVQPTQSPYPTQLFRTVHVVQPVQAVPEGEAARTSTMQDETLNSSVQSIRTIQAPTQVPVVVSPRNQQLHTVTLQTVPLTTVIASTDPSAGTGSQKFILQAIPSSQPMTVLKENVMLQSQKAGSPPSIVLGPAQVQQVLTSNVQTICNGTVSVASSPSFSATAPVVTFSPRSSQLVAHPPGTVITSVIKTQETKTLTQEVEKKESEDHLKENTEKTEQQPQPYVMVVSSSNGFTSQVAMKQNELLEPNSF
# Method in brief: as §1
# EHF = biological target: T5, EHF (Homo sapiens, UniProt Q9NZC4 1-300); conditions: protein: recombinant; tags: N-terminal GST; dsDNA, one strand shown
# T5 sequence: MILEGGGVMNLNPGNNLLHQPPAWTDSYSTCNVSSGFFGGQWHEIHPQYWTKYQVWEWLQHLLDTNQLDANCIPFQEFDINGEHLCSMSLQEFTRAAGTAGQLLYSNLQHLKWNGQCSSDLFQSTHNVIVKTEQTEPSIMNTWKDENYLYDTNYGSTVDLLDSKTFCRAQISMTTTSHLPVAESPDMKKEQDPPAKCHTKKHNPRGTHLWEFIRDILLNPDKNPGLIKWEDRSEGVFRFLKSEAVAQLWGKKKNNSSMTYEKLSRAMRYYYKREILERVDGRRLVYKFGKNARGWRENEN
# Method in brief: as §1
# SPI1 = SPI1 (Homo sapiens, UniProt P17947 1-270); conditions: protein: recombinant; tags: N-terminal GST; dsDNA, one strand shown
# Method in brief: as §1
# SPIB = SPIB (Homo sapiens, UniProt Q01892 1-262); conditions: protein: recombinant; tags: N-terminal GST; dsDNA, one strand shown
# Sequence of SPIB (Q01892 whole entry): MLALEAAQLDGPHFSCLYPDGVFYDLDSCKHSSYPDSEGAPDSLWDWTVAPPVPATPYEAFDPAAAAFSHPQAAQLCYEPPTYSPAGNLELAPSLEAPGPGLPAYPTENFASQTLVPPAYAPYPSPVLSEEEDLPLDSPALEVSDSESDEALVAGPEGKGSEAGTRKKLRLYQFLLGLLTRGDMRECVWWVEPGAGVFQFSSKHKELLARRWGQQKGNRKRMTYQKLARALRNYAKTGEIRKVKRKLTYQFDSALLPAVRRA
# Method in brief: as §1
# ELK3 = biological target: T6, ELK3 (Homo sapiens, UniProt P41970 1-407); conditions: protein: recombinant; tags: N-terminal GST; dsDNA, one strand shown
# T6 sequence: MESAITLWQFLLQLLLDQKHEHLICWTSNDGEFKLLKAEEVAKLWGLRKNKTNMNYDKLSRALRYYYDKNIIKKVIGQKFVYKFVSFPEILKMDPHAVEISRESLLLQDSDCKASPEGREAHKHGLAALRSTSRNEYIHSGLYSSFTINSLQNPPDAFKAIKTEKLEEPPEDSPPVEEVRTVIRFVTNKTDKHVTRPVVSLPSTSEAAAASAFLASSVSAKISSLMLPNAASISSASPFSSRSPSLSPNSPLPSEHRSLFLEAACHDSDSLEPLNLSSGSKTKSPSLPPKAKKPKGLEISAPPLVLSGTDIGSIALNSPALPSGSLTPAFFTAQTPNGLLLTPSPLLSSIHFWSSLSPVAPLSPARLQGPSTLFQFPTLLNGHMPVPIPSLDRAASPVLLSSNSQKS
# Method in brief: as §1
# FEV = biological target: T7, FEV (Homo sapiens, UniProt Q99581 1-238); conditions: protein: recombinant; tags: N-terminal GST; dsDNA, one strand shown
# T7 sequence: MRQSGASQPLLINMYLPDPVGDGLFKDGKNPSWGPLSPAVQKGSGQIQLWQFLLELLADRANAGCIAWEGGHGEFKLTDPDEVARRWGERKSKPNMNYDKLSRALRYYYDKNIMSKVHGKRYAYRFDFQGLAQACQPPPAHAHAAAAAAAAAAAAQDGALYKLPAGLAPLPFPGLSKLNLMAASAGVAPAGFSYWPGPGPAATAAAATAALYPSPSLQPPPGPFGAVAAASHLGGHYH
# Method in brief: as §1
# ETV5 = ETV5 (Homo sapiens, UniProt P41161 1-510); conditions: protein: recombinant; tags: N-terminal GST; dsDNA, one strand shown
# Sequence of ETV5 (P41161 whole entry): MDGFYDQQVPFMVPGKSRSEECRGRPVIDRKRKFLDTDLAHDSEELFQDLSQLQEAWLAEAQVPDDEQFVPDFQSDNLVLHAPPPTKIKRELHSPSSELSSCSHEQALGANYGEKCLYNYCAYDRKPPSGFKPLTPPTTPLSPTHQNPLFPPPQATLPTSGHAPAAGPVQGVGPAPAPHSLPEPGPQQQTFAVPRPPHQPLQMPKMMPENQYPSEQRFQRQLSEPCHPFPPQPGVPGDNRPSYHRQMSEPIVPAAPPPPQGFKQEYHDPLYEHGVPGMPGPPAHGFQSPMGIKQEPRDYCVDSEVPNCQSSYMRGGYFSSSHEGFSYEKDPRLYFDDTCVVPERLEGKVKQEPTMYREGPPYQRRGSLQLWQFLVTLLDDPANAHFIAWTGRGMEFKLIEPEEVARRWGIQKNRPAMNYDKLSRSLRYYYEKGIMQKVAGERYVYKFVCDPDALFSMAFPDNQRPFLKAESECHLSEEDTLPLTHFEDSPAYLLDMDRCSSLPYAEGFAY
# Method in brief: as §1
# HSF1 = HSF1 (Homo sapiens, UniProt Q00613 1-529); conditions: protein: recombinant; tags: N-terminal GST; chain copies: 3; dsDNA, one strand shown
# Sequence of HSF1 (Q00613 whole entry): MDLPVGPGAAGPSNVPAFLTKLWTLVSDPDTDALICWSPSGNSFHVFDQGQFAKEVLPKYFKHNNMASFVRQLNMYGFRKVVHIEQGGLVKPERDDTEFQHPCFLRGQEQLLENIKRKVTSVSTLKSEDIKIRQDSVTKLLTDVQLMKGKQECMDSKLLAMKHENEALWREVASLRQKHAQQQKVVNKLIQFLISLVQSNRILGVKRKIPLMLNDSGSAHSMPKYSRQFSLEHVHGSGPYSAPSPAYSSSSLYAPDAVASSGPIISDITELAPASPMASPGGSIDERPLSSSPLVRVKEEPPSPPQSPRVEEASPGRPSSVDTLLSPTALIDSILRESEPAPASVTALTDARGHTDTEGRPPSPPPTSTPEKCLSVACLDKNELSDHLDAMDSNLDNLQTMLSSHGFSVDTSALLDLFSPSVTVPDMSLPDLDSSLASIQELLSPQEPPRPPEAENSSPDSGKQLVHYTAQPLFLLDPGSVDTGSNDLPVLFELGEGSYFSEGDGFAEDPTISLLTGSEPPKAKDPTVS
# Method in brief: as §1
# SPIC = biological target: T8, SPIC (Homo sapiens, UniProt Q8N5J4 1-248); conditions: protein: recombinant; tags: N-terminal GST; dsDNA, one strand shown
# T8 sequence: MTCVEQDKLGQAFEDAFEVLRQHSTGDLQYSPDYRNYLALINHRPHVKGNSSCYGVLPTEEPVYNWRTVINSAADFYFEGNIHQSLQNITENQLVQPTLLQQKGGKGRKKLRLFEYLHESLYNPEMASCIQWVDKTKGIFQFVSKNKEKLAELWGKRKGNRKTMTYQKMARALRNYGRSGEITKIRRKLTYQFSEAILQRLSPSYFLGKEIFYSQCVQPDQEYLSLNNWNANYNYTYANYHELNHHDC
# Method in brief: as §1
# ELF4 = ELF4 (Homo sapiens, UniProt Q99607 1-663); conditions: protein: recombinant; tags: N-terminal GST; dsDNA, one strand shown
# Sequence of ELF4 (Q99607 whole entry): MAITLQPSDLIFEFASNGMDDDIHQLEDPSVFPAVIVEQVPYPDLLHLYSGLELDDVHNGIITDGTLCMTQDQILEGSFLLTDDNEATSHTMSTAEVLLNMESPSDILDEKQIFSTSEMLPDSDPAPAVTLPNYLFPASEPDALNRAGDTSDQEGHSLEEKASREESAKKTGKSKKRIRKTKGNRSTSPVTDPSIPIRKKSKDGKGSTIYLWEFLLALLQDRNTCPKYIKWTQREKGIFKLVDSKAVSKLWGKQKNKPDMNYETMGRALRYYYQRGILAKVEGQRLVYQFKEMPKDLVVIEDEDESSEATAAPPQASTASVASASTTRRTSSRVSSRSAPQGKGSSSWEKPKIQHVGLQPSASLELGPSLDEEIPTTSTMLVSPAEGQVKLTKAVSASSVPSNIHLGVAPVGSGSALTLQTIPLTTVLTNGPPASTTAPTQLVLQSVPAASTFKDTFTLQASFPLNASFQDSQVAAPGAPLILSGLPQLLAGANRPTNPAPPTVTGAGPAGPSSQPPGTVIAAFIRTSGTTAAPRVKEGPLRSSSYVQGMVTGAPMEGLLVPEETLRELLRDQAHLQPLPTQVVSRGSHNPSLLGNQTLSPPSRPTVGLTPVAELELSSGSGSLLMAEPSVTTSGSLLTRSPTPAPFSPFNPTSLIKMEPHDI
# Method in brief: as §1
# ELK4 = biological target: T9, ELK4 (Homo sapiens, UniProt P28324-2 1-405); conditions: protein: recombinant; tags: N-terminal GST; dsDNA, one strand shown
# T9 sequence: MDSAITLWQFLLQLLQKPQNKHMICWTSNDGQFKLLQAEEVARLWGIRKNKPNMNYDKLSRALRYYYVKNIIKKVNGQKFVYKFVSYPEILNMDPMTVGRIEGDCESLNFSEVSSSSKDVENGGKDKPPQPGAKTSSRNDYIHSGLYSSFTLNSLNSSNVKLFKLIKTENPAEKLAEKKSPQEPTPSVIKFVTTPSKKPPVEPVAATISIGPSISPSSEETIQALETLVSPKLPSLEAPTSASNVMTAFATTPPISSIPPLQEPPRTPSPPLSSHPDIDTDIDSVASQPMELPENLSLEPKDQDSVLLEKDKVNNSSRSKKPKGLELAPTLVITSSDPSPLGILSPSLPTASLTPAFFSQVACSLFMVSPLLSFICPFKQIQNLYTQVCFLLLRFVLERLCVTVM
# Method in brief: as §1
# ETV2 = biological target: T10, ETV2 (Homo sapiens, UniProt O00321 1-342); conditions: protein: recombinant; tags: N-terminal GST; dsDNA, one strand shown
# T10 sequence: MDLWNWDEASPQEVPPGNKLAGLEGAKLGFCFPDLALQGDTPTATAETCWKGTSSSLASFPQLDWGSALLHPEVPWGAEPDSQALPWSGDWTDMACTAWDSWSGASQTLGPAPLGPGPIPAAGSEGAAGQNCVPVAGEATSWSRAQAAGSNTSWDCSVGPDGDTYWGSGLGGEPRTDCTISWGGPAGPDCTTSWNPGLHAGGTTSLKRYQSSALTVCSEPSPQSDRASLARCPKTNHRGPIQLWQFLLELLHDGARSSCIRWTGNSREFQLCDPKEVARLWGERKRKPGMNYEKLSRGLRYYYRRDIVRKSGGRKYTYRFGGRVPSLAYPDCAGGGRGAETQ
# Method in brief: as §1
# ELF3 = biological target: T11, ELF3 (Homo sapiens, UniProt P78545 1-371); conditions: protein: recombinant; tags: N-terminal GST; dsDNA, one strand shown
# T11 sequence: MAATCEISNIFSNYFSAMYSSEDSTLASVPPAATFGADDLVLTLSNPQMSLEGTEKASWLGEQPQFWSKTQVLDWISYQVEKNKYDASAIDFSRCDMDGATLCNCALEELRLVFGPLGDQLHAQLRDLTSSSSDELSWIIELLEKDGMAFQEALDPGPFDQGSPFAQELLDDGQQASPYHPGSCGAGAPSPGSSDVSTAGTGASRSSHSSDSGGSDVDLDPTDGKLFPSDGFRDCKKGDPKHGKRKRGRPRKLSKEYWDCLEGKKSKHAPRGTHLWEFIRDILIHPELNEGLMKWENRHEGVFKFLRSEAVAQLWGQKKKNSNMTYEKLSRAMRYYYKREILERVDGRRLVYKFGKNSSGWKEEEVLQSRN
# Method in brief: as §1
# CRX = CRX (Homo sapiens, UniProt O43186 1-299); conditions: protein: recombinant; tags: N-terminal GST; dsDNA, one strand shown
# Sequence of CRX (O43186 whole entry): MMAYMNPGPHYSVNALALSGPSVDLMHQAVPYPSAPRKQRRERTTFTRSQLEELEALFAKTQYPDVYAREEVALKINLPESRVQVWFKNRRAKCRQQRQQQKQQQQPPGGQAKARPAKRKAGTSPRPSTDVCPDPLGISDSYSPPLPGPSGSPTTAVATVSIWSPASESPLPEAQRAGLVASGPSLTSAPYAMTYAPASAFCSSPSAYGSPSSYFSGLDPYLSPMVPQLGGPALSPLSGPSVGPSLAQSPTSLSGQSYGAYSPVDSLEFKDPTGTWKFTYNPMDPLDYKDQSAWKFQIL
# Method in brief: as §1
# ETV1 = ETV1 (Homo sapiens, UniProt P50549 1-477); conditions: protein: recombinant; tags: N-terminal GST; dsDNA, one strand shown
# Sequence of ETV1 (P50549 whole entry): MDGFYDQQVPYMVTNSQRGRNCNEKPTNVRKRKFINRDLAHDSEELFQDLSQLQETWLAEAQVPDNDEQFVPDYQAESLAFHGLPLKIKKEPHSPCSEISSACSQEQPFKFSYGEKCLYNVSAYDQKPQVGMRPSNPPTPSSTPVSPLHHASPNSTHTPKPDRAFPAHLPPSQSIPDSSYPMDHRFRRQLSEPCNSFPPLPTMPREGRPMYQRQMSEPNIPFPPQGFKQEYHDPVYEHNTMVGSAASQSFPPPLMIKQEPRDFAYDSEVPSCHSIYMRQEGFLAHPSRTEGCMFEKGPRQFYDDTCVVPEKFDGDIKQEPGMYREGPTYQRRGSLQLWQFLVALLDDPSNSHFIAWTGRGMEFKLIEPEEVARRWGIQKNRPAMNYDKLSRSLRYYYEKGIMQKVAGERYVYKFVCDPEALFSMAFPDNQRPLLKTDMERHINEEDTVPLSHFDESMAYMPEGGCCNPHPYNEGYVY
# Method in brief: as §1
sequence,measurement,setting,value
TTCCAC,binding signal,FLI1,"1.39 fold enrichment (6-mer frequency, TF over GST control)"
same,binding signal,ELK1,"1.28 fold enrichment (6-mer frequency, TF over GST control)"
same,binding signal,GABPA,"1.38 fold enrichment (6-mer frequency, TF over GST control)"
same,binding signal,ERG,"1.4 fold enrichment (6-mer frequency, TF over GST control)"
same,binding signal,ELF1,"1.45 fold enrichment (6-mer frequency, TF over GST control)"
same,binding signal,EHF,"1.33 fold enrichment (6-mer frequency, TF over GST control)"
same,binding signal,SPI1,"1.42 fold enrichment (6-mer frequency, TF over GST control)"
same,binding signal,SPIB,"1.35 fold enrichment (6-mer frequency, TF over GST control)"
same,binding signal,ELK3,"1.5 fold enrichment (6-mer frequency, TF over GST control)"
same,binding signal,FEV,"1.37 fold enrichment (6-mer frequency, TF over GST control)"
same,binding signal,ETV5,"1.41 fold enrichment (6-mer frequency, TF over GST control)"
same,binding signal,HSF1,"1.83 fold enrichment (6-mer frequency, TF over GST control)"
same,binding signal,SPIC,"1.57 fold enrichment (6-mer frequency, TF over GST control)"
same,binding signal,ELF4,"1.42 fold enrichment (6-mer frequency, TF over GST control)"
same,binding signal,ELK4,"1.39 fold enrichment (6-mer frequency, TF over GST control)"
same,binding signal,ETV2,"1.42 fold enrichment (6-mer frequency, TF over GST control)"
same,binding signal,ELF3,"1.38 fold enrichment (6-mer frequency, TF over GST control)"
same,binding signal,CRX,"1.26 fold enrichment (6-mer frequency, TF over GST control)"
same,binding signal,ETV1,"1.38 fold enrichment (6-mer frequency, TF over GST control)"
